# Laboratory results as given in PubChem BioAssay (NCATS).
# Results filed as inconclusive are left out. Where a call stands in place of a potency, no number is given. Activity calls are given as the source filed them. Calls come from the whole dose curve; as a rule, active = well fitted inhibition curve with a large enough effect; inconclusive = small, poorly fitted or top-dose-only effect; inactive = flat fitted curve, though single readings scatter. Where a SMILES comes first, the peptide text is derived from it. [ ]: non-standard residue; d: D form. pGlu = O=C1CC[C@@H](C(=O)O)N1; Thz = O=C(O)[C@@H]1CSCN1
# How the values were obtained:
# Assay in all cases: qHTS profiling for inhibitors of Plasmodium falciparum proliferation (AID 504749); note: nearly all actives have a fitted effect of over 60% in size
# Details in all cases: P. falciparum in erythrocytes, SYBR Green DNA, 72 h; series mostly up to 28.7 µM
# CP291 = system: CP291
# Method in brief: (§1)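 Three-day growth assay of blood-stage parasites in erythrocytes (0.3% parasitemia, 2.5% hematocrit) at 37 C, 5% CO2, quantified by SYBR Green DNA staining after overnight detergent lysis.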
# CP297 = system: CP297
# Method in brief: as §1
# CP305 = system: CP305
# Method in brief: as §1
# CP315 = system: CP315
# Method in brief: as §1
# CP325 = system: CP325
# Method in brief: as §1
# CP329 = system: CP329
# Method in brief: as §1
# CP335 = system: CP335
# Method in brief: as §1
# DFO2036 = system: DFO2036
# Method in brief: as §1
# DIV14 = system: DIV14
# Method in brief: as §1
# DIV17 = system: DIV17
# Method in brief: as §1
# Potency is the fitted concentration of half-maximal effect.
SMILES,Potency (CP291),Potency (CP297),Potency (CP305),Potency (CP315),Potency (CP325),Potency (CP329),Potency (CP335),Potency (DFO2036),Potency (DIV14),Potency (DIV17)
O=C(Nc1ccc(C(=O)O)c(O)c1)c1ccccc1,inactive,inactive,inactive,inactive,inactive,inactive,inactive,inactive,inactive,
C=C(Nc1ccc(OCC)cc1)Nc1ccc(OCC)cc1,inactive,inactive,inactive,inactive,inactive,inactive,inactive,inactive,inactive,inactive
Cc1ccc(O)c(-n2nc3ccccc3n2)c1,inactive,inactive,inactive,inactive,inactive,inactive,inactive,inactive,inactive,inactive
CCCCCCCCCCCCCCCC(=O)OC(C)C,inactive,inactive,inactive,inactive,inactive,inactive,inactive,inactive,inactive,inactive
CC1(C)C[C@@H]1C(=O)N/C(=C\CCCCSC[C@H](N)C(=O)O)C(=O)O,inactive,inactive,inactive,inactive,inactive,inactive,inactive,inactive,inactive,inactive
c1ccc2sc(SSc3nc4ccccc4s3)nc2c1,inactive,inactive,inactive,inactive,inactive,inactive,inactive,inactive,inactive,inactive
CN1CCN(c2cc3c(nn2)Oc2ccccc2N3C)CC1,inactive,inactive,inactive,inactive,inactive,inactive,inactive,inactive,inactive,inactive
CCCCCC[C@@H](O)C/C=C\CCCCCCCC(=O)O,inactive,inactive,inactive,inactive,inactive,inactive,inactive,inactive,inactive,inactive
C#C[C@]1(O)CC[C@H]2[C@@H]3CCc4cc(O)ccc4[C@H]3CC[C@@]21C,inactive,inactive,inactive,inactive,inactive,inactive,inactive,inactive,inactive,inactive
CCOC(=O)c1ccccc1O,inactive,inactive,inactive,inactive,inactive,inactive,inactive,inactive,inactive,inactive
Cc1ccccc1CNc1ncnc2c1ncn2C1OC(CO)C(O)C1O (centres undefined),inactive,inactive,inactive,inactive,inactive,inactive,inactive,inactive,inactive,inactive
Oc1c(Br)cc(Br)c2cccnc12,inactive,inactive,inactive,inactive,inactive,inactive,inactive,inactive,inactive,inactive
C=CCCCCCCCCC(=O)O,inactive,inactive,inactive,inactive,inactive,inactive,inactive,inactive,inactive,inactive
Nc1ccc(O)c(C(=O)O)c1,inactive,inactive,inactive,inactive,inactive,inactive,inactive,inactive,inactive,inactive
O=C1CN(/N=C/c2ccc(-c3ccc([N+](=O)[O-])cc3)o2)C(=O)N1,inactive,inactive,inactive,inactive,inactive,inactive,inactive,inactive,,
COc1cc(/C=C/C(=O)N2CCN(CC(=O)N3CCCC3)CC2)cc(OC)c1OC,inactive,inactive,inactive,inactive,inactive,inactive,inactive,inactive,,
CCCCCCCCCCCCCCCCCC(=O)O,inactive,inactive,inactive,inactive,inactive,inactive,inactive,inactive,inactive,inactive
COc1ccc(/C=C/C(=O)Nc2ccccc2C(=O)O)cc1OC,inactive,inactive,inactive,inactive,inactive,inactive,inactive,inactive,inactive,inactive
CCCSc1ccc2nc(NC(=O)OC)[nH]c2c1,inactive,inactive,inactive,inactive,inactive,inactive,inactive,inactive,inactive,inactive
CC1(C)[C@@H](O)CC[C@]2(C)[C@H]3C(=O)C=C4[C@@H]5C[C@@](C)(C(=O)O)CC[C@]5(C)CC[C@@]4(C)[C@]3(C)CC[C@@H]12,inactive,inactive,inactive,inactive,inactive,inactive,inactive,inactive,inactive,inactive
O=C(O)COc1ccc(C(=O)c2cccs2)c(Cl)c1Cl,inactive,inactive,inactive,inactive,inactive,inactive,inactive,inactive,inactive,inactive
CC1(C)S[C@@H]2[C@H](NC(=O)[C@H](NC(=O)N3CCN(S(C)(=O)=O)C3=O)c3ccccc3)C(=O)N2[C@H]1C(=O)O,inactive,inactive,inactive,inactive,inactive,inactive,inactive,inactive,inactive,inactive

SMILES,Potency (CP291),Potency (CP297),Potency (CP305),Potency (CP315),Potency (CP325),Potency (CP329),Potency (CP335),Potency (DFO2036),Potency (DIV14),Potency (DIV17)
C=CC(N)CCC(=O)O (centres undefined),inactive,inactive,inactive,inactive,inactive,inactive,inactive,inactive,inactive,inactive
O=C(O)/C=C/C(O)c1ccc(Cl)cc1 (centres undefined),inactive,inactive,inactive,inactive,inactive,inactive,inactive,inactive,inactive,inactive
CN1[C@@H]2CC[C@H]1CC(OC(=O)C(CO)c1ccccc1)C2 (some centres undefined),inactive,inactive,inactive,inactive,inactive,inactive,inactive,inactive,inactive,inactive
O=C(OCc1ccccc1)c1ccccc1,inactive,inactive,inactive,inactive,inactive,inactive,inactive,inactive,inactive,
CC1OC1P(=O)(O)O (centres undefined),inactive,inactive,inactive,inactive,inactive,inactive,inactive,inactive,inactive,inactive
O=C(O)[C@H](O)[C@@H](O)[C@H](O)[C@H](O)CO,inactive,inactive,inactive,inactive,inactive,inactive,inactive,inactive,inactive,inactive
O=C(O)[C@H](CC(=O)N1C[C@H]2CCCC[C@H]2C1)Cc1ccccc1,inactive,inactive,inactive,inactive,inactive,inactive,inactive,inactive,inactive,inactive
O=C1CC[C@@H](C(=O)N2CSC[C@H]2C(=O)O)N1 ([pGlu]-[Thz]-OH),inactive,inactive,inactive,inactive,inactive,inactive,inactive,inactive,inactive,inactive
CCCCCCOc1ccccc1C(N)=O,inactive,inactive,inactive,inactive,inactive,inactive,inactive,inactive,inactive,inactive
c1ccc2sc(SN3CCOCC3)nc2c1,inactive,inactive,inactive,inactive,inactive,inactive,inactive,inactive,,
O=C(/C=C/c1ccccc1)NCCO,inactive,inactive,inactive,inactive,inactive,inactive,inactive,inactive,inactive,inactive
Nc1ccc(C(=O)O)c(O)c1,inactive,inactive,inactive,inactive,inactive,inactive,inactive,inactive,inactive,inactive
C=CCN1C(=O)C(CC(C)C)NC1=S (centres undefined),inactive,inactive,inactive,inactive,inactive,inactive,inactive,inactive,inactive,inactive
CN(C)c1ccc(C(=C2C=CC(=[N+](C)C)C=C2)c2ccccc2)cc1,,,,,12 µM (active),,4.78 µM (active),,,6.01 µM (active)
C[S+](CC[C@H](N)C(=O)O)C[C@H]1O[C@@H](n2cnc3c(N)ncnc32)[C@H](O)[C@@H]1O (some centres undefined),inactive,inactive,inactive,inactive,inactive,inactive,inactive,,inactive,inactive
COc1ccc(-c2cc(=S)ss2)cc1,inactive,inactive,inactive,inactive,inactive,inactive,inactive,inactive,inactive,inactive
CN1[C@@H](CC(=O)c2ccccc2)CCC[C@H]1C[C@H](O)c1ccccc1,,inactive,,inactive,inactive,,inactive,,13.5 µM (active),10.7 µM (active)
Cc1ccc(C(=O)c2ccc(CC(=O)O)n2C)cc1,inactive,inactive,inactive,inactive,inactive,inactive,inactive,inactive,inactive,inactive
O=C(O)c1cc(O)c(O)c(O)c1,inactive,inactive,inactive,inactive,inactive,inactive,,inactive,,
O=C(O)Cc1ccc(-c2ccccc2)cc1,inactive,inactive,inactive,inactive,inactive,inactive,,inactive,inactive,inactive
[O-][n+]1ccccc1SSc1cccc[n+]1[O-],1.2 µM (active),1.35 µM (active),0.953 µM (active),1.69 µM (active),0.953 µM (active),1.35 µM (active),0.601 µM (active),0.891 µM (active),0.757 µM (active),0.536 µM (active)
CC(=O)[C@]1(O)Cc2c(O)c3c(c(O)c2[C@@H](O[C@H]2C[C@H](N)[C@H](O)[C@H](C)O2)C1)C(=O)c1c(O)cccc1C3=O,9.53 µM (active),13.5 µM (active),7.57 µM (active),,15.1 µM (active),,5.36 µM (active),7.94 µM (active),4.26 µM (active),4.78 µM (active)
